Screening results as filed in PubChem.
FBPA coupling cs: qHTS Assay for Inhibitors of Fructose-1,6-bisphosphate Aldolase from Giardia Lamblia: Coupling assay counterscreen. hit rate 0.67% among 290,000. activity change, negative = inhibition, % at 58.2 µM, hits read low. coupling enzyme system counterscreen, AmpLite Red fluorescence; in the data active = activity change below about -30%
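Fluorescence at 525 nm excitation and 598 nm emission measured inhibition of the coupled detection system without aldolase. Compounds (at 57.5 uM final) were preincubated 10 min at room temperature with coupling enzyme reagent before a 20 min substrate/AmpLite Red step.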
Sfp PPTase inh: qHTS Assay for Inhibitors of Bacillus subtilis Sfp phosphopantetheinyl transferase (PPTase) | hit rate 3.5% among 310,000 | 4'-phosphopantetheinyl transferase ffp (Bacillus subtilis), Q9F4F7 | Potency, µM, inactives show largest response in the series, negative = inhibition, most hits filed as inhibitors | Biochemical Sfp PPTase activity, qHTS;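 note: the enzyme is Sfp with the accession as filed and its product quenches rhodamine fluorescence; potency is the fitted concentration of half-maximal effect; 0% = enzyme reaction without inhibitor and -100% = no enzyme wells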
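Compounds were incubated with enzyme (final 15 nM) for 15 min at room temperature before substrate addition started the reaction. Fluorescence at 525 nm excitation, 598 nm emission was recorded immediately and after 30 minutes.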
Giardia kill: Small Molecules that selectively kill Giardia lamblia: qHTS | Giardia lamblia trophozoite viability | activity change, % at 7.66 µM, hits read low | hit rate 0.15% among 340,000 | AID 540267, 2011; in the data active = activity change below about -80%; inconclusive = between about -30% and that limit;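 note: parasites exposed to compound for two days anaerobically before the ATP read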
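Killing of trophozoites was scored by loss of ATP luminescence after a 48 hrs anaerobic exposure to compounds at 37 deg C, using 100 cells per well.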
ELG1 DNA repair: qHTS screen for small molecules that inhibit ELG1-dependent DNA repair in human embryonic kidney (HEK293T) cells expressing luciferase-tagged ELG1; HEK293T ELG1-luciferase reporter, luminescence, 16 h; DNA damage induced by 5-fluorouridine; hit rate 2.3% among 330,000; Potency, µM (top dose mostly 46.1 µM), for the others: top-dose activity change, negative = inhibition, usual class: inhibitors; note: potency is the fitted concentration of half-maximal effect; nearly all actives have a fitted effect of over 55% in size
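Cells (2,000 per well) received 5-fluorouridine plus test compound or DMSO and were incubated 16 hr at 37 °C, 5% CO2. Luciferase activity was read by luminescence 30 min after ONE-Glo addition; signal suppression marked inhibition of damage-induced ELG1 function.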
The depositor's hits bear a star; ? = inconclusive; . = no result shown; ! = not active in a repeat. A selection: hits, their analogues and other compounds. The true share with any hit is near 5.5%. Unless noted, calls come from the whole dose curve; as a rule, active = well fitted curve in the direction sought with a large enough effect; inconclusive = small, poorly fitted or top-dose-only effect, or another doubt; inactive = no such curve, though single readings can be large; an effect the other way counts as inactive or inconclusive. Unless noted, % is set by controls: 0 for no effect and ±100 for the full control effect.

SMILES	FBPA coupling cs	Sfp PPTase inh	Giardia kill	ELG1 DNA repair
COCCn1c(=O)c(-c2ccc(Cl)cc2)nc2cnc(N(C)C)nc21	-1	1%	.	.
COc1cc(Br)c(CC(=O)NC2CC2)cc1OC	-1	-1%	-17	0%
Clc1ccc2oc(-c3ccccc3)cc(=NCCCN3CCOCC3)c2c1	0	-24%	-87*	?
O=C(N/C(=C\c1ccco1)C(=O)N1CCOCC1)c1ccco1	-8	28µM*	19	0%
CCOc1cc(-c2nc(-c3ccccc3)c(-c3cc([N+](=O)[O-])ccc3C)[nH]2)ccc1O	-8	20%	-10	.
COC/C=C/C1=CC2=CC(=O)C(C)(OC(=O)c3cnc4ccccc4n3)C(=O)C2=CN1CCc1c[nH]c2ccccc12 (stereo not given)	-13	7%	.	.
NC(=O)c1ccc(NC(=O)C#Cc2ccccc2)cc1	2	4%	-10	?
O=C(NC1CCCC1)C(c1ccncc1)N(C(=O)c1csnn1)C1CCCC1 (stereo not given)	1	56µM*	-14	5%
Cc1[nH][nH]c(=O)c1C(c1c(C)[nH][nH]c1=O)c1cn(Cc2ccccc2Cl)c2ccccc12	-43*	-11%	7	9%
Cc1oc(/N=C/c2c(O)ccc3ccccc23)c(C#N)c1C	-30*	-20%	.	3%
CCN(CC)S(=O)(=O)c1cccc(-c2nnc(SCc3nnc(-c4cccs4)o3)n2N)c1	3	-10%	6	21µM*
CCn1cc(/C=C/c2cc[n+](C)cc2)c2ccccc21	-25	-8%	15	2.9µM*
CN1CCN(C2=Cc3ccccc3Sc3cc(F)c(Cl)cc32)CC1	-1	?	3	-16%
COc1ccc2[nH]c(=O)c(CN(Cc3nnnn3Cc3ccco3)C3CCCCC3)cc2c1	-4	8.9µM*	0	?
O=C(NCc1cn(-c2ccccc2)nc1-c1ccccc1)c1cccc([N+](=O)[O-])c1	0	16%	0	21µM*
COc1ccccc1N1CCN(C(=O)c2ccc(-c3nc4ccccc4s3)o2)CC1	.	.	4	?
CC(N=C1NS(=O)(=O)c2ccccc21)C(=O)NCc1ccc(F)cc1 (stereo not given)	.	.	-1	-2%
CC1=C(C#N)C(=O)NC(=O)/C1=C\c1ccc(-c2ccc(C)cc2[N+](=O)[O-])o1	-7	50µM*	10	0%
Cc1c2c(c(O)c3c(O)cccc13)C(=O)O[C@H]2C1C(N(C)C)C(O)=C(C(N)=O)C(=O)[C@H]1O (stereo not given in full)	-20	?	.	.
CN(C)S(=O)(=O)c1ccc(C(=O)Nc2ccccc2SCCC#N)cc1	1	14µM*	-28	4%
CCOc1ccc(Nc2nc(Cc3nnc(SCC(=O)NC4CCCCC4)n3C)cs2)cc1	4	-8%	-19	-12%
CC(C)c1ccccc1NC(=O)COC(=O)c1c2c(nc3ccccc13)CCN(Cc1ccccc1)C2	-3	-7%	-18	12µM*
C=CCNC(=S)N/N=C(\C)c1cccnc1	5	16µM*	1	3%
CCCC[n+]1ccn(-c2nc3ccccc3nc2[N-]S(=O)(=O)c2ccc(Br)cc2)c1	2	-1%	1	?
CC(=O)c1c(C)[nH]c(C2=NNC(=NC(C)(C)C)SC2)c1C	-13	22µM*	8	?
SMILES	FBPA coupling cs	Sfp PPTase inh	Giardia kill	ELG1 DNA repair
Cc1nc(NC(=O)c2ccc(Cl)cc2)sc1Cc1ccc2c(c1)OCO2	1	20µM*	?	?
Cc1ccc(C23CC4CC(CC(C(=O)N5CCN(C)CC5)(C4)C2)C3)cc1	1	6%	10	9%
Cc1cc(C)c(C(=O)COC(=O)Cn2c(C)csc2=O)cc1C	.	-3%	20	3%
CC1(C)Cc2ccccc2-c2nnc(SCC(=O)N3CCN(c4ccccc4)CC3)n21	3	3%	30	15µM*
CC12C=C(/C=C/c3ccccc3)C(C)(C1)C(c1ccccc1)CC2=O (stereo not given)	0	8%	.	.
COc1ccc(-c2noc(CCC(=O)Nc3cccnc3)n2)cc1	1	19%	14	15%
C(=Nc1ccc(Nc2ccccc2)cc1)c1ccc2ccccc2c1	-4	45µM*	-6	-17%
Cn1c(=O)c2c(nc(Br)n2C/C=N/NC(N)=S)n(C)c1=O	0	50µM*	6	-7%
Nn1c(-c2cccc(O)c2)nnc1-c1cccc(O)c1	.	.	7	.
O=C(c1csnn1)N1CCC2(CC1)CCN(c1ncccn1)CC2	1	23%	.	.
CCn1c(-c2ccc(C)cc2)n[nH]c1=S	2	?	-23	8%
COc1ccc(NC(=O)CN2CCN(c3nc(-c4cccc(OC)c4)cs3)CC2)cc1	-4	11%	12	12µM*
Cc1ccc(S(=O)(=O)N2CCN(C(=O)c3ccnn3C)CC2)cc1C	.	1%	-3	5%
CCOc1ccc(/C=C2/Sc3ccc(C(=O)N4CCN(C(=O)c5ccco5)CC4)cc3N(C)C2=O)cc1OC	-1	12%	.	21µM*
c1ccc2c(CCNc3ncnc4nc[nH]c34)c[nH]c2c1	1	-10%	19	6.5µM*
Cc1nc2c(sc3nc(N4CCOCC4)c4c(c32)CC(C)(C)OC4)c(-c2ccccc2)c1C(=O)O	6	9%	-12	3.7µM*
COc1ccc(S(=O)(=O)Nc2cc(Sc3ncn[nH]3)c(O)c3ccccc23)cc1	-58*	3.5µM*	6	23µM*
O=C(NCc1ccccc1)NC1CC2CCC(C1)N2Cc1ccco1 (stereo not given)	-1	13%	-8	-2%
O=C(C1CCN(S(=O)(=O)c2cccc3cccnc23)CC1)N1CC=C(c2ccccc2)CC1	3	6%	.	23µM*
O=C(CCCCn1cnc2c(=S)nc[nH]c21)Nc1ccc(C(=O)O)cc1	.	.	-3	.
CCOC(=O)CSc1nc(N2CCOCC2)c2c(c1C#N)CC(C)(C)OC2	3	4%	-26	2.1µM*
Clc1ccc(-c2csc(Nc3cccnc3)n2)cc1	1	-5%	2	19%
COc1ccc(Nc2nc(C(=O)N3CCc4cc(OC)c(OC)cc4C3)cs2)cc1	2	-10%	-11	16µM*
O=[N+]([O-])c1ccc(O)c(/C=N/n2cnc3ccccc32)c1	1	7%	-26	21µM*
CCOc1cc(C2CC(=O)NC3=C2C(=O)C(C(=O)OC)C(C)C3)cc(Br)c1O (stereo not given)	-8	50µM*	-19	-12%
COC(=O)c1cnn(-c2ccc(F)cc2F)c1/C=N/NC(N)=S	0	-2%	-1	13µM*
COc1ccc(/C=N/Nc2ccccn2)cc1OC	-6	56µM*	0	?
Cc1cc([N+](=O)[O-])ccc1NC(=O)CSc1nncn1-c1cccnc1	1	1%	-8	-6%
